# Laboratory results published in PubChem BioAssay (Tox21).
# A number with no mark means an inactive call. Records with an inconclusive call do not appear. A call without a number means that no potency is given here. Activity calls are given as the source filed them. Unless noted, calls follow the shape of the dose curve; as a rule, active = well fitted curve in the direction sought with a large enough effect in the repeat runs; inconclusive = weak or mixed curves; inactive = no such curve, though single readings can be large; an effect the other way counts as inactive or inconclusive.
# What was measured:
# [1] = A CellTox Green Cytotoxicity Assay to monitor cytotoxicity in HepG2 cells - 8 hour (AID 1224890); also: nearly all actives have a fitted effect of over 45% in size; also: potency is read from the fitted curve at half-maximal effect
# Outline: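 First, HepG2 cells (600/well) mixed with reagent were plated; second, after 5 h at 37 C they received compounds via pintool; third, fluorescence was measured at 0 h through 40 h at 8 h intervals.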
# [2] = qHTS assay to identify small molecule antagonists of the estrogen receptor alpha (ER-alpha) signaling pathway using the BG1 cell line in the presence of 0.1 nM 17-beta-estradiol - cell viability counter screen (AID 1259241); also: nearly all actives have a fitted effect of over 40% in size
# Outline: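 Cytotoxicity counter-screen: live-cell protease activity measured by fluorescence (30 min reagent step) in the same wells. Cells were VM7Luc4E2 with endogenous ER-alpha and ERE-driven luciferase, treated 22 hr at 37C alongside 0.1 nM 17beta-estradiol final.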
# [3] = qHTS assay to identify small molecule antagonists of the androgen receptor (AR) signaling pathway using the MDA cell line in the presence of 0.5 nM R1881 - cell viability counter screen (AID 1259242); also: nearly all actives have a fitted effect of over 45% in size
# Outline: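 qHTS format. MDA-kb2 (MMTV-luc, AR/GR responsive) + cpd + 0.5 nM R1881 final, 16 hr 37C/0% CO2 → CellTiter-Fluor 30 min → fluorescence intensity.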
# [4] = biological target: Estrogen receptor (Homo sapiens) (UniProt P03372); experiment: qHTS assay to identify small molecule antagonists of the estrogen receptor alpha (ER-alpha) signaling pathway using the BG1 cell line in the presence of 0.1 nM 17-beta-estradiol (AID 1259244); also: nearly all actives have a fitted effect of over 50% in size
# Outline: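 Reporter is a stably transfected luciferase under four estrogen responsive elements in VM7Luc4E2 cells expressing native full-length ER-alpha; inhibition of 0.1 nM (final) 17beta-estradiol-driven signal over 22 h is read by luminescence.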
# [5] = qHTS assay to identify small molecule HDAC inhibitors (AID 1259364);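 also: wild-type HCT-116 cells with endogenous class I/II HDAC activity; top concentration of the series differs between compounds; nearly all actives have a fitted effect of over 45% in size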
# Outline: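 Quantitative high-throughput format: overnight-seeded HCT-116 cells got compounds for 2 hr at 37C; HDAC-Glo I/II reagent added, 30 min RT, luminescence measured.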
# [6] = qHTS assay to identify small molecule antagonists of the sonic hedgehog signaling (Shh) pathway - cell viability counter screen (AID 1259367); also: nearly all actives have a fitted effect of over 55% in size
# Outline: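 Fluorescence read-out (CellTiter-Fluor, 1 hr at 37C) taken after 23 hr compound treatment of 3T3 Gli1-Luc cells stimulated with conditioned medium. Cells were seeded at 2,000 per well and pre-incubated 4 hr.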
# [7] = qHTS assay to identify small molecule agonists of the sonic hedgehog signaling (Shh) pathway - cell viability counter screen (AID 1259366); also: nearly all actives have a fitted effect of over 50% in size; also: potency is read from the fitted curve at half-maximal effect
# Outline: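 Cytotoxicity counter screen: CellTiter-Fluor reagent added after 23 h compound exposure, then 1 h at 37C and fluorescence read. Cells were 3T3 Gli1-Luc, seeded 2,000 per well and dosed 4 h post-plating.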
# [8] = qHTS assay to identify small molecule HDAC inhibitors - cell viability counter screen (AID 1259365); also: series mostly up to about 92 µM; nearly all actives have a fitted effect of over 50% in size
# Outline: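 CellTiter-Glo luminescence (30 min, room temperature) reported viability after a 2 h compound exposure at 37 C. Cells: wild-type HCT-116, 1,500 per well, seeded the night before.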
# [9] = qHTS assay to identify small molecule phospholipidosis (PLD) inducers (AID 1259344; active = well fitted curve in the direction sought with a large enough effect; an effect the other way counts as inactive or inconclusive)
# Outline: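 Read-out is LipidTOX Red fluorescence (ex 595/em 615) imaged in HepG2 cells after 24 h compound exposure at 37 C, with Hoechst nuclear counterstain (ex 352/em 461) allowing per-cell normalisation.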
# Sequence of Estrogen receptor (Homo sapiens) (P03372 whole entry, looked up): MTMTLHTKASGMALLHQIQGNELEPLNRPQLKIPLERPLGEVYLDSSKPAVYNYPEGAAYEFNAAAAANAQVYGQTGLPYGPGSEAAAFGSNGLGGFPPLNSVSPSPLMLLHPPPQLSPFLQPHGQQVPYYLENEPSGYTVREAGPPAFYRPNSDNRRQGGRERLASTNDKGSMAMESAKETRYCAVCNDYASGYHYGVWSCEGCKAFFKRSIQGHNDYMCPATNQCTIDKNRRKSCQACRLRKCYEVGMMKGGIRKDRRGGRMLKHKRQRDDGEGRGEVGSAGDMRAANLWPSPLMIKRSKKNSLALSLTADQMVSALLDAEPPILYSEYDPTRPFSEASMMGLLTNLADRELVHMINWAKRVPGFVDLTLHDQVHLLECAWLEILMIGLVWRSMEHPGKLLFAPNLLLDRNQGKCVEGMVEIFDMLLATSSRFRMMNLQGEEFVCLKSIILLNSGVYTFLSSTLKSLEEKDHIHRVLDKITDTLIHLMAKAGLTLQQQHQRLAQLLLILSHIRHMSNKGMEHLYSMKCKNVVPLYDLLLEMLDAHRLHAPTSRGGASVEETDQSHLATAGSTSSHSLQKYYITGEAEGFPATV
SMILES,Potency [1],Potency [2],Potency [3],Potency [4],Potency [5],Potency [6],Potency [7],Potency [8],Potency [9]
CC(C)(C)CC(=O)OCC(=O)[C@@]1(O)CC[C@H]2[C@@H]3CCC4=CC(=O)C=C[C@]4(C)[C@H]3[C@@H](O)C[C@@]21C,inactive,inactive,inactive,inactive,inactive,inactive,,,
CC(O)c1ccccc1 (centres undefined),inactive,inactive,inactive,inactive,inactive,inactive,inactive,,
CCC1(CO)COCOC1,inactive,inactive,inactive,inactive,inactive,inactive,inactive,,
O[C@@H]1CO[C@H]2[C@@H]1OC[C@@H]2O,inactive,inactive,inactive,inactive,inactive,inactive,inactive,inactive,
C=C1CCC2CC1C2(C)C (centres undefined),inactive,inactive,inactive,inactive,inactive,inactive,inactive,inactive,
CC[N+](CC)(CCNC(=O)C(=O)NCC[N+](CC)(CC)Cc1ccccc1Cl)Cc1ccccc1Cl,inactive,inactive,inactive,inactive,inactive,inactive,inactive,inactive,
CN(C)CCC=C1c2ccccc2C=Cc2ccccc21,inactive,inactive,inactive,inactive,inactive,inactive,inactive,inactive,
Cc1ccc(C(C)(C)O)cc1,inactive,inactive,inactive,inactive,inactive,inactive,inactive,,
CN1C(C(=O)Nc2ccccn2)=C(O)c2sccc2S1(=O)=O,inactive,inactive,inactive,inactive,inactive,inactive,inactive,inactive,
O=Cc1c2ccccc2c(Cl)c2ccccc12,inactive,inactive,inactive,inactive,inactive,inactive,inactive,inactive,
CCOC(=O)[C@H](CCc1ccccc1)N[C@@H](C)C(=O)N(CC(=O)O)C1Cc2ccccc2C1,inactive,inactive,inactive,inactive,inactive,inactive,inactive,inactive,
C[C@]12CC[C@@H]3c4ccc(O)cc4CC[C@H]3[C@@H]1CC[C@@H]2OC(=O)CCC1CCCC1,49 µM (active),inactive,inactive,inactive,,inactive,54.5 µM (active),inactive,
N#CCc1ccc(Cl)cc1Cl,inactive,inactive,inactive,inactive,,inactive,inactive,inactive,
Cc1ccc(CO)cc1,inactive,inactive,inactive,inactive,inactive,inactive,inactive,inactive,
O=c1[nH]c2ccc(Cl)cc2o1,inactive,inactive,inactive,inactive,inactive,inactive,inactive,inactive,
CCCCCCCCCI,inactive,inactive,inactive,inactive,inactive,inactive,inactive,inactive,
C/C=C\C/C=C/CCCCCCCCOC(C)=O,inactive,inactive,inactive,inactive,,inactive,inactive,inactive,

SMILES,Potency [1],Potency [2],Potency [3],Potency [4],Potency [5],Potency [6],Potency [7],Potency [8],Potency [9]
CCCCN(CCCC)C(C(N)=O)c1ccc(OC)cc1 (centres undefined),inactive,inactive,inactive,inactive,inactive,inactive,inactive,inactive,
CO[C@]1(NC(=O)CSC(F)F)C(=O)N2C(C(=O)O)=C(CSc3nnnn3CCO)CO[C@H]21,inactive,inactive,inactive,inactive,inactive,inactive,inactive,inactive,
CCOC(=O)/C=C/C(=O)OCC,inactive,inactive,inactive,inactive,inactive,inactive,inactive,inactive,
O=C=Nc1ccc(Cl)c(Cl)c1,inactive,inactive,inactive,inactive,inactive,inactive,inactive,inactive,
Cc1ccc(Cl)c(Nc2ccccc2C(=O)O)c1Cl,inactive,inactive,inactive,inactive,inactive,inactive,inactive,inactive,
O=C(O)C[C@H](NC(=O)OCc1ccccc1)C(=O)O,inactive,inactive,inactive,inactive,inactive,inactive,inactive,inactive,
CC(=O)[C@H]1[C@H](C#N)C[C@H]2[C@@H]3CC=C4C[C@@H](O)CC[C@]4(C)[C@H]3CC[C@@]21C,inactive,inactive,inactive,inactive,inactive,inactive,inactive,inactive,
CCCC(=O)C(=O)O,inactive,inactive,inactive,inactive,inactive,inactive,inactive,inactive,
CC(C)=CCC1C(=O)N(c2ccccc2)N(c2ccccc2)C1=O,inactive,inactive,inactive,inactive,inactive,inactive,inactive,,
O=C(O)CCC(=O)C(=O)O,inactive,inactive,inactive,inactive,inactive,inactive,inactive,inactive,
FC(F)(F)c1ccccc1Cl,inactive,inactive,inactive,inactive,inactive,inactive,inactive,,
c1ccc2sc(SN(C3CCCCC3)C3CCCCC3)nc2c1,inactive,inactive,inactive,inactive,inactive,inactive,inactive,,
CC(CCC(=O)O)C(=O)O (centres undefined),inactive,inactive,inactive,,inactive,inactive,inactive,inactive,
CC(=O)Nc1ccc(C)cc1C,inactive,inactive,inactive,,inactive,inactive,inactive,inactive,
CN1C(=O)c2ccccc2C1=O,inactive,inactive,inactive,,inactive,,inactive,inactive,inactive
CC(C)(c1ccccc1)c1ccccc1,inactive,inactive,inactive,,inactive,inactive,inactive,inactive,
